High-throughput results deposited in PubChem by Broad Institute.
miR-122_inh = miR-122 suppressors via Renilla sensor increase, primary screen, cell-based, Huh7 psiCHECK-miR122, Renilla luciferase, single point | 48 h | activation, % at 12.5 µM | actives 0.14% (n = 340,000) | AID 623901, 2012;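 active means mean activation of 30% or more, with every replicate also reaching 30%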;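 further: 0% = median of neutral control wells and 100% = median of positive control wells; higher luciferase signal means stronger suppression of miR-122 activity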
Numbers without * were called inactive. Many of the other results were omitted from the sample, so hits are more common in it than they were.

SMILES miR-122_inh
C/C=C/c1cnc2c(c1)C(=O)N([C@H](C)CO)C[C@@H](C)[C@H](CN(C)CC1CCOCC1)O2 -1.6
COCCNC(=O)C[C@H]1CC[C@@H]2[C@H](COc3ccc(NC(=O)c4cnccn4)cc3C(=O)N2C)O1 45.0*
COc1ccc(-c2ccc3c(c2)O[C@H](CN(C)C(=O)Nc2ccccc2F)[C@H](C)CN([C@@H](C)CO)S3(=O)=O)cc1 31.8*
CCS(=O)(=O)Nc1ccc2c(c1)C(=O)N(C)C[C@@H](OC)[C@@H](C)CN[C@H](C)CO2 -1.0
CC(C)C#Cc1ccc2c(c1)O[C@H](CN(C)C(=O)CC1CC1)[C@@H](C)CN([C@H](C)CO)S2(=O)=O -28.6
COCC#Cc1cnc2c(c1)C(=O)N([C@H](C)CO)C[C@H](C)[C@@H](CN(C)C(=O)Nc1ccccc1OC)O2 -55.1
CCOc1ccc(S(=O)(=O)Nc2cc(C)ccn2)c2ccccc12 -236.7
COc1ccc(C#Cc2ccc3c(c2)O[C@H](CN(C)C(=O)CN2CCOCC2)[C@H](C)CN([C@H](C)CO)S3(=O)=O)cc1 50.0*
CCCNC(=O)N(C)C[C@H]1Oc2cc(-c3ccccc3)ccc2S(=O)(=O)N([C@@H](C)CO)C[C@H]1C -6.4
C[C@H](O)C#Cc1ccc2c(c1)O[C@@H](CN(C)Cc1cccnc1)[C@@H](C)CN([C@@H](C)CO)S2(=O)=O -1.9
C[C@H](O)C#Cc1ccc2c(c1)O[C@@H](CN(C)Cc1ccc(-c3ccccc3)cc1)[C@H](C)CN([C@H](C)CO)S2(=O)=O 45.3*
CCC(=O)N(C)C[C@@H]1Oc2ncc(C#Cc3ccccc3OC)cc2C(=O)N([C@H](C)CO)C[C@@H]1C -6.6
C[C@@H]1CN([C@H](C)CO)C(=O)c2cc(C#Cc3cccc(F)c3)cnc2O[C@H]1CN(C)C(=O)C1CC1 -4.4
CCCNC(=O)Nc1ccc2c(c1)C(=O)N(C)[C@H]1CC[C@@H](CC(=O)NCC3CCCCC3)O[C@@H]1CO2 41.7*
C[C@H]1CN([C@@H](C)CO)C(=O)c2cc(-c3ccc(C#N)cc3)cnc2O[C@H]1CN(C)C(=O)Nc1ccc(C(F)(F)F)cc1 37.0*
C[C@@H]1CN([C@@H](C)CO)S(=O)(=O)c2ccc(Br)cc2O[C@H]1CN(C)C(=O)c1ccc2c(c1)OCO2 -5.6
C[C@@H]1CN([C@@H](C)CO)S(=O)(=O)c2ccc(C#C[C@@H](C)O)cc2O[C@H]1CN(C)CC1CCOCC1 -43.1
CCCNC(=O)C[C@H]1CC[C@H]2[C@H](COc3ccc(NC(=O)c4ccc5c(c4)OCO5)cc3C(=O)N2C)O1 -121.7
C[C@@H]1CN([C@H](C)CO)C(=O)c2cc(NC(=O)Cc3ccccc3)ccc2O[C@@H](C)CCCCO[C@H]1CN(C)Cc1ccc(C(F)(F)F)cc1 30.7*
COc1cccc(C#Cc2cnc3c(c2)C(=O)N([C@@H](C)CO)C[C@H](C)[C@H](CN(C)C(=O)C2CCCCC2)O3)c1 3.4
COCC#Cc1ccc2c(c1)O[C@@H](CN(C)C(=O)C1CCCCC1)[C@H](C)CN([C@H](C)CO)S2(=O)=O -11.7
C[C@H](CO)N1C[C@H](C)[C@@H](CN(C)C(=O)C2CCC2)Oc2cc(C#CC(C)(C)O)ccc2S1(=O)=O -9.0
CO[C@@H]1CN(C)C(=O)c2cc(NC(=O)NC(C)C)ccc2OC[C@H](C)N(C(=O)NC(C)C)C[C@@H]1C -2.7
COc1ccccc1-[n+]1c(C)cc(/C=C2\Sc3ccccc3N2C)cc1C 69.5*
C[C@@H]1CN([C@@H](C)CO)C(=O)c2cccc(NC(=O)C3CCCCC3)c2O[C@@H]1CN(C)Cc1ccc(C(=O)Nc2ccccc2N)cc1 -166.4
SMILES miR-122_inh
CCCNC(=O)N1C[C@H](C)[C@H](OC)CN(C)C(=O)c2cc(NS(=O)(=O)CC)ccc2OC[C@@H]1C -23.7
C[C@@H]1CN([C@H](C)CO)C(=O)c2cc(C#CC3(O)CCCC3)cnc2O[C@H]1CN(C)S(=O)(=O)c1cccc(F)c1 6.0
C[C@H](CO)N1C[C@H](C)[C@@H](CN(C)Cc2ccncc2)Oc2ncc(-c3cncnc3)cc2C1=O -16.4
COC(=O)C[C@H]1CC[C@H]2[C@H](COc3ccc(NS(=O)(=O)c4ccc(F)cc4)cc3C(=O)N2C)O1 36.7*
C[C@H]1CN([C@@H](C)CO)C(=O)c2cc(C#CC3(O)CCCC3)cnc2O[C@H]1CN(C)S(=O)(=O)c1cccc(F)c1 -4.3
C[C@H](CO)N1C[C@H](C)[C@H](CN(C)C(=O)C2CC2)Oc2cc(-c3ccncc3)ccc2S1(=O)=O 5.1
O=C(Nc1ccccc1F)N1[C@H](CO)[C@@H]2c3ccccc3NC[C@@H]21 41.7*
C/C=C/c1cnc2c(c1)C(=O)N([C@@H](C)CO)C[C@H](C)[C@@H](CN(C)C(=O)c1cccnc1)O2 -20.1
Cc1noc(C)c1NC(=O)N(C)C[C@H]1Oc2cc(C#CCC(C)C)ccc2S(=O)(=O)N([C@@H](C)CO)C[C@H]1C -54.4
N#CCc1c(C#N)c(N)nc(N2CCN(S(=O)(=O)c3ccccc3)CC2)c1C#N 35.8*
COCC(=O)Nc1ccc2c(c1)OC[C@H](C)NC[C@@H](C)[C@@H](OC)CN(C)C2=O 0.4
CC(C)C#Cc1cnc2c(c1)C(=O)N([C@H](C)CO)C[C@H](C)[C@H](CN(C)C(=O)CC1CC1)O2 -1.7
CCCC#Cc1ccc2c(c1)O[C@H](CN(C)C(=O)c1cccnc1)[C@H](C)CN([C@@H](C)CO)S2(=O)=O 12.4
CN1C(=O)c2cc(NC(=O)c3ccc(C(F)(F)F)cc3)ccc2OC[C@@H]2O[C@@H](CC(=O)NC3Cc4ccccc4C3)CC[C@@H]21 55.0*
C[C@@H]1CN([C@H](C)CO)C(=O)c2cc(/C=C/c3ccccc3)cnc2O[C@H]1CN(C)C(=O)Nc1ccccc1F 3.2
COc1ccc(-c2cnc3c(c2)C(=O)N([C@@H](C)CO)C[C@@H](C)[C@@H](CN(C)C(=O)C2CCOCC2)O3)cc1 -1.3
C[C@@H]1CN([C@H](C)CO)S(=O)(=O)c2ccc(-c3ccc(F)cc3)cc2O[C@@H]1CN(C)Cc1ccccc1C(=O)O -92.2
COc1ccccc1-c1ccc2c(c1)O[C@@H](CN(C)S(=O)(=O)c1ccccc1)[C@@H](C)CN([C@@H](C)CO)S2(=O)=O 0.6
COCC(=O)N(C)C[C@H]1Oc2ncc(C#Cc3ccncc3)cc2C(=O)N([C@@H](C)CO)C[C@@H]1C 6.8
COc1ccc(S(=O)(=O)Nc2cccc3c2O[C@@H](CN(C)Cc2ccc(C(F)(F)F)cc2)[C@H](C)CN([C@H](C)CO)C3=O)cc1 -102.2
CCCN1C[C@H](C)[C@@H](OC)CN(C)C(=O)c2ccc(NS(C)(=O)=O)cc2OC[C@H]1C -1.3
C[C@@H]1CN([C@@H](C)CO)C(=O)c2cc(/C=C/c3ccccc3)cnc2O[C@H]1CN(C)Cc1cccc(C(=O)O)c1 -28.4
CC(=O)N(C)C[C@@H]1Oc2cc(C#CC3CCCCC3)ccc2S(=O)(=O)N([C@H](C)CO)C[C@H]1C 0.9
COc1ccc(NS(=O)(=O)c2cc(C)ccc2C)cc1 -538.6
O=C(CCCCCCC(=O)Nc1ccccc1)NO -232.4
CCC(=O)N(C)C[C@@H]1Oc2ncc(-c3cccc(OC)c3)cc2C(=O)N([C@@H](C)CO)C[C@H]1C 3.5
CCCC(=O)Nc1ccc2c(c1)C(=O)N(C)C[C@@H](OC)[C@H](C)CN(CCC)[C@H](C)CO2 -0.7
O=C(OCn1ncc(Cl)c(Cl)c1=O)c1ccccc1Cl 61.2*
CCCNC(=O)N(C)C[C@@H]1Oc2ncc(/C=C/c3ccccc3)cc2C(=O)N([C@H](C)CO)C[C@@H]1C 5.0
COc1ccc(CN(C)C[C@@H]2Oc3ccc(NC(=O)C4CCCCC4)cc3CC(=O)N([C@@H](C)CO)C[C@H]2C)cc1 1.5
